Assay results: PubChem BioAssay (Tox21)
“And” between values parts separate entries of the source, which are not always exact repeats. Equal entries are not always repeated. The source made the active and inactive calls. Unless noted, calls come from the whole dose curve; as a rule, active = well fitted curve in the direction sought with a large enough effect in the repeat runs; inconclusive = weak or mixed curves; inactive = no such curve, though single readings can be large; an effect the other way counts as inactive or inconclusive.

Legend:
[1] = qHTS assay to identify small molecule antagonists of the glucocorticoid receptor (GR) signaling pathway - cell viability counter screen (AID 720693); note: nearly all actives have a fitted effect of over 55% in size; note: potency is the fitted concentration of half-maximal effect
[2] = qHTS assay for identifying genotoxic compounds that show differential cytotoxicity against isogenic chicken DT40 cell lines with known DNA damage response pathways - wild type cell line (AID 743012); note: potency is the fitted concentration of half-maximal effect; nearly all actives have a fitted effect of over 60% in size
Procedure, shortened: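 Viability by ATP luminescence (CellTiter-Glo, 30 min RT) after 40 h compound treatment at 37 C/5% CO2, using 300 parental DNA repair-proficient DT40 cells per well.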

[3] = qHTS assay for identifying genotoxic compounds that show differential cytotoxicity against isogenic chicken DT40 cell lines with known DNA damage response pathways - Rad54/Ku70 mutant cell line (AID 743015); note: nearly all actives have a fitted effect of over 60% in size; note: potency is the fitted concentration of half-maximal effect
[4] = qHTS assay to identify small molecule antagonists of the androgen receptor (AR) signaling pathway - cell viability counter screen (AID 743033; note: nearly all actives have a fitted effect of over 45% in size; note: potency is the fitted concentration of half-maximal effect)
[5] = target: Androgen receptor (Homo sapiens) (UniProt P10275); assay: qHTS assay to identify small molecule antagonists of the androgen receptor (AR) signaling pathway (AID 743035; active = well fitted inhibition curve with a large enough effect in the signal ratio in the repeat runs, not every such curve was filed as active; inconclusive = weak or mixed curves, or effect the other way; inactive = no such curve, though single readings can be large or run the other way; the % refers to the signal ratio; note: % is set by controls: 0 for no effect and ±100 for the full control effect)
Sequence of Androgen receptor (Homo sapiens) (P10275 whole entry, looked up): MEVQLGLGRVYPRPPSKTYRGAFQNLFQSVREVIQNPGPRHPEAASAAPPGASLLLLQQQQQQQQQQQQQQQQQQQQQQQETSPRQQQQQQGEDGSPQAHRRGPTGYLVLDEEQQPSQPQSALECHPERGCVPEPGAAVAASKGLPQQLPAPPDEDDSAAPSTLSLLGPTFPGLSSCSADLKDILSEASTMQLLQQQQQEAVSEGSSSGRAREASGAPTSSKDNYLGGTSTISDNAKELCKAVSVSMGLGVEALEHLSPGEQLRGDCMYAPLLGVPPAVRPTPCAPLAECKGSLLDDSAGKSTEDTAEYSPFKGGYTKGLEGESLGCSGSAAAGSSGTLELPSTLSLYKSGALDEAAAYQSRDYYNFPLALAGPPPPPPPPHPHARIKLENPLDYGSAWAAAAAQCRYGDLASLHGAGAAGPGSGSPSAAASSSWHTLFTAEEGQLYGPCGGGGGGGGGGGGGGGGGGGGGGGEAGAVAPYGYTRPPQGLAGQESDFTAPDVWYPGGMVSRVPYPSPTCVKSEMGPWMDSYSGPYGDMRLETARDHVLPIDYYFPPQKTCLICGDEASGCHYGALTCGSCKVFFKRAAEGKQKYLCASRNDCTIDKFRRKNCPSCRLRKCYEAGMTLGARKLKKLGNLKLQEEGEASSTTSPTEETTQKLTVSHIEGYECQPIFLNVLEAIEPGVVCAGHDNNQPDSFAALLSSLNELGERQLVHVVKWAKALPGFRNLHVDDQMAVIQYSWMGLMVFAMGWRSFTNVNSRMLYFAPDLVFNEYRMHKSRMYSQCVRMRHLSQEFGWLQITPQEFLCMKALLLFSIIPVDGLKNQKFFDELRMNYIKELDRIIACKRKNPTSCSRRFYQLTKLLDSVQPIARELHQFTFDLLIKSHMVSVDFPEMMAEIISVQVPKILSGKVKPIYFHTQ
Procedure, shortened: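 Antagonist mode: AR-bla HEK293 cells co-treated with test compounds and agonist R1881 for 16 h at 37C, 5% CO2. Beta-lactamase activity read as FRET fluorescence after 2 h room-temperature substrate loading.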

[6] = target: Androgen receptor (Homo sapiens) (UniProt P10275); assay: qHTS assay to identify small molecule agonists of the androgen receptor (AR) signaling pathway using the MDA cell line (AID 743040; note: % is set by controls: 0 for no effect and ±100 for the full control effect; nearly all actives have a fitted effect of over 20% in size)
Procedure, shortened: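 Stable MMTV-luciferase reporter in MDA-kb2 cells; note the promoter carries GR as well as AR response elements. 16 h compound treatment, 37C, 0% CO2; ONE-Glo luminescence endpoint.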

[7] = qHTS assay to identify small molecule antagonists of the androgen receptor (AR) signaling pathway using the MDA cell line - cell viability counter screen (AID 743041; note: nearly all actives have a fitted effect of over 45% in size; note: potency is the fitted concentration of half-maximal effect)
Procedure, shortened: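 Using the breast carcinoma line MDA-kb2 AR-luc, test chemicals were co-incubated with R1881 for 16 h; CellTiter-Fluor reagent, added at 15.5 h, provided a fluorescence measure of live cells.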

[8] = target: Androgen receptor (Homo sapiens) (UniProt P10275); assay: qHTS assay to identify small molecule antagonists of the androgen receptor (AR) signaling pathway using the MDA cell line (AID 743042; note: nearly all actives have a fitted effect of over 55% in size; note: potency is the fitted concentration of half-maximal effect)
Procedure, shortened: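 Antagonist mode: compounds plus R1881 agonist added to MDA-kb2 AR-luc cells, incubated 16 h at 37C. Luciferase reporter luminescence quantified, with multiplexed CellTiter-Fluor readout for cell viability.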

[9] = qHTS assay to identify small molecule antagonists of the thyroid receptor (TR) signaling pathway - cell viability counter screen (AID 743064); note: nearly all actives have a fitted effect of over 50% in size; note: potency is the fitted concentration of half-maximal effect
Procedure, shortened: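 GH3.TRE-Luc rat pituitary cells dosed after 4 hr plating, co-stimulated with T3 at 1 nM final, incubated 23.5 h at 37 C. Viability measured in the same wells by CellTiter-Fluor fluorescence after 30 min further at 37 C.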

[10] = qHTS assay to identify small molecule antagonists of the thyroid receptor (TR) signaling pathway (AID 743065); note: potency is the fitted concentration of half-maximal effect; nearly all actives have a fitted effect of over 55% in size
Procedure, shortened: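 Antagonism measured as loss of luciferase signal in GH3 cells stably carrying a TRE-luciferase reporter, co-treated with compound and T3 (1 nM final) for 23.5 h at 37 C. Viability was read in the same well by CellTiter-Fluor.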

[11] = system: thyroid hormone receptor (rat, GH3 cells); assay: qHTS assay to identify small molecule agonists of the thyroid receptor (TR) signaling pathway (AID 743066; calls by dose curve; note: potency is the fitted concentration of half-maximal effect; for activation: % is set by controls: 0 for no effect and ±100 for the full control effect)
[12] = qHTS assay to identify small molecule antagonists of the estrogen receptor alpha (ER-alpha) signaling pathway - cell viability counter screen (AID 743074; calls by dose curve; note: nearly all actives have a fitted effect of over 45% in size; note: potency is the fitted concentration of half-maximal effect)
Aromatase (Homo sapiens) = Aromatase (Homo sapiens) (UniProt P11511); assay: qHTS assay to identify aromatase inhibitors (AID 743083); note: nearly all actives have a fitted effect of over 55% in size; note: potency is the fitted concentration of half-maximal effect
Sequence of Aromatase (Homo sapiens) (P11511 whole entry, looked up): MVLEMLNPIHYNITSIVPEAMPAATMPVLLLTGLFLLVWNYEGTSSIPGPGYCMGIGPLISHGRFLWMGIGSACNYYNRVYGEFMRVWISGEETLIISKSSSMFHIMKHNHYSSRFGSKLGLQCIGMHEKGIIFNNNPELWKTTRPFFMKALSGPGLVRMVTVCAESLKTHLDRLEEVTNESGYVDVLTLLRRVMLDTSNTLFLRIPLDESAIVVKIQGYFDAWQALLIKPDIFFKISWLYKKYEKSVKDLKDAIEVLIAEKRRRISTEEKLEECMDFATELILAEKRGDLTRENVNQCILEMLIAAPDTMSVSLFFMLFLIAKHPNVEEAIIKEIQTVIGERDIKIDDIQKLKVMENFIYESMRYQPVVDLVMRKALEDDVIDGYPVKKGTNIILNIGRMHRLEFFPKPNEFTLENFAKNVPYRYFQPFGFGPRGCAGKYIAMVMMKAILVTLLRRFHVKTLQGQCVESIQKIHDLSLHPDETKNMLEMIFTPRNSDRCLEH

[13] = qHTS assay for identifying genotoxic compounds that show differential cytotoxicity against isogenic chicken DT40 cell lines with known DNA damage response pathways - Rev3 mutant cell line (AID 743014); note: nearly all actives have a fitted effect of over 55% in size; note: potency is the fitted concentration of half-maximal effect
[14] = target: Estrogen receptor (Homo sapiens) (UniProt P03372); assay: qHTS assay to identify small molecule antagonists of the estrogen receptor alpha (ER-alpha) signaling pathway (AID 743069; active = well fitted curve in the direction sought with a large enough effect in the signal ratio in the repeat runs, not every such curve was filed as active; inconclusive = weak or mixed curves, or effect the other way; inactive = no such curve, though single readings can be large or run the other way; the % refers to the signal ratio; note: potency is the fitted concentration of half-maximal effect)
Sequence of Estrogen receptor (Homo sapiens) (P03372 whole entry, looked up): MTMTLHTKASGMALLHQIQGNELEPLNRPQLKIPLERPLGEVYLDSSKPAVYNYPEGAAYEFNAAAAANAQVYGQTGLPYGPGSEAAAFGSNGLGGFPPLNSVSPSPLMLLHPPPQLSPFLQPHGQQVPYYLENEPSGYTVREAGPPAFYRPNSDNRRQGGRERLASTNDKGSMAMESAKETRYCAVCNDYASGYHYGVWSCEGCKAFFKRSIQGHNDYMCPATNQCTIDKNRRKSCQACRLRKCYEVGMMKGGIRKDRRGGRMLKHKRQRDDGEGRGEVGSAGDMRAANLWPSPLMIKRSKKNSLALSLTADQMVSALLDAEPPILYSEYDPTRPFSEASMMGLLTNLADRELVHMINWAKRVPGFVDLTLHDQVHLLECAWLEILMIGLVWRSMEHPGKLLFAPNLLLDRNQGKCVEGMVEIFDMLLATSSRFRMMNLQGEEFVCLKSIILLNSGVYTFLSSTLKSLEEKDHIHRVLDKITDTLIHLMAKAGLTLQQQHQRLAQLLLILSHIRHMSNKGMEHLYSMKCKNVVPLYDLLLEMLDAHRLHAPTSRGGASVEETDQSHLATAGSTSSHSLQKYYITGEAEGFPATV
Procedure, shortened: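 Fluorescence intensity from a beta-lactamase FRET substrate served as the read-out. Cells: HEK293 with stably integrated ER-alpha-UAS-bla reporter. Agonist 17beta-estradiol was co-added with compounds; incubation 18 hr at 37C, substrate 2 hr at room temperature.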

[15] = target: Estrogen receptor (Homo sapiens) (UniProt P03372); assay: qHTS assay to identify small molecule agonists of the estrogen receptor alpha (ER-alpha) signaling pathway (AID 743075; calls by dose curve; note: potency is the fitted concentration of half-maximal effect; for activation: % is set by controls: 0 for no effect and ±100 for the full control effect); conditions: HEK293 ER-alpha-UAS-bla, beta-lactamase FRET ratio, 18 h; activation: at 70.1 µM (top of the series)
[16] = qHTS assay to identify small molecule antagonists of the estrogen receptor alpha (ER-alpha) signaling pathway using the BG1 cell line - cell viability counter screen (AID 743081);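 note: compound given together with 17beta-estradiol as the ER stimulus; nearly all actives have a fitted effect of over 45% in size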; note: potency is the fitted concentration of half-maximal effect
[17] = target: Estrogen receptor (Homo sapiens) (UniProt P03372); assay: qHTS assay to identify small molecule agonists of the estrogen receptor alpha (ER-alpha) signaling pathway using the BG1 cell line (AID 743079); conditions: BG1Luc4E2 cells, ERE-luciferase agonist, 22 h; at 70.3 µM (top of the series); note: % is set by controls: 0 for no effect and ±100 for the full control effect; nearly all actives have a fitted effect of over 20% in size
[18] = qHTS assay to identify small molecule antagonists of the estrogen receptor alpha (ER-alpha) signaling pathway using the BG1 cell line (AID 743080; calls by dose curve;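 note: BG1 cells stimulated with 17beta-estradiol alongside compound; nearly all actives have a fitted effect of over 25% in size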; note: potency is the fitted concentration of half-maximal effect)
Procedure, shortened: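 BG1-Luc-4E2 cells (endogenous full-length ER-alpha, 4xERE luciferase) hormone-starved 5 days in charcoal-stripped FBS, plated 4,000/well for 24 h, then compound plus 17beta-estradiol for 21.5 h at 37 C; ONE-Glo luminescence read.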

[19] = target: Androgen receptor (Homo sapiens) (UniProt P10275); assay: qHTS assay to identify small molecule agonists of the androgen receptor (AR) signaling pathway (AID 743036; active = well fitted activation curve with a large enough effect in the signal ratio in the repeat runs, with a control signal flat, not every such curve was filed as active; inconclusive = weak or mixed curves, or effect the other way; inactive = no such curve, though single readings can be large or run the other way; the % refers to the signal ratio; note: % is set by controls: 0 for no effect and ±100 for the full control effect)
Procedure, shortened: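 AR-UAS-bla HEK293 cells, plated 4 h before dosing, were treated with compound for 16 h at 37C. beta-Lactamase reporter read after 2 h with LiveBLAzer B/G FRET substrate at room temperature.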

CC(C)(C)CC(C)(C)c1ccc(O)c(Cc2ccc(Cl)cc2Cl)c1
inactive: Potency [4] | Potency [5] | Potency [6] | Potency [7] | Potency [8] | Potency (Aromatase (Homo sapiens))
active: Potency [1] 10.7 µM | Potency [2] 26.6 µM | Potency [3] 26.6 µM | Potency [9] 6.68 µM | Potency [10] 6.68 µM | Potency [11] 2.11 µM | Potency [12] 23.9 µM

C[C@@H](NCCCc1cccc(C(F)(F)F)c1)c1cccc2ccccc12
active: Potency [1] 13.4 µM | Potency [13] 5.96 µM | Potency [3] 5.96 µM | Potency [4] 19 µM | Potency [9] 7.5 µM | Potency [10] 8.41 µM | Potency [12] 23.9 µM | Potency (Aromatase (Homo sapiens)) 13.3 µM
inactive: Potency [6] | Potency [7]

CCCCN1C(=O)[C@@H]([C@H](O)C2CCCCC2)NC(=O)C12CCN(Cc1ccc(Oc3ccc(C(=O)O)cc3)cc1)CC2
inactive: Potency [1] | Potency [7] | Potency [14] | Potency [12] | Potency [15] | Potency [16] | Potency (Aromatase (Homo sapiens))
active: Potency [2] 61.1 µM | Potency [3] 15.4 µM | Potency [10] 61.1 µM

CCCCCCCCCCCCCCCCCC[N+](C)(C)C
active: Potency [1] 24.6 µM | Potency [13] 1.37 µM | Potency [3] 2.74 µM | Potency [4] 43.8 µM | Potency [7] 48.7 µM | Potency [8] 24.4 µM | Potency [9] 12.2 µM | Potency [12] 43.8 µM | Potency (Aromatase (Homo sapiens)) 21.8 µM
inactive: Potency [6]

Cc1cc(O)c2ccccc2c1O
active: Potency [2] 29.8 µM | Potency [3] 29.8 µM | Potency [10] 33.5 µM
inactive: Potency [1] | Potency [4] | Potency [5] | Potency [6] | Potency [7] | Potency [8] | Potency [14] | Potency [12] | activation [17] -13.8% | Potency [16] | Potency (Aromatase (Homo sapiens))

Oc1ccc(Cl)cc1Sc1cc(Cl)ccc1O
active: Potency [1] 16.9 µM and 19.5 µM | Potency [13] 11.9 µM and 19.3 µM | Potency [3] 16.8 µM and 24.3 µM | Potency [4] 21.3 µM and 13.8 µM | Potency [7] 29.8 µM and 61 µM | Potency [9] 11.9 µM and 7.68 µM | Potency [10] 5.96 µM and 2.73 µM | Potency [12] 19 µM and 38.8 µM | Potency (Aromatase (Homo sapiens)) 26.6 µM and 27.3 µM
inactive: Potency [11] | Potency [15] | Potency [18] | Potency [16]

CN1CCN(CCC(=O)N2c3ccccc3Sc3ccc(C(F)(F)F)cc32)CC1
active: Potency [13] 13.3 µM | Potency [3] 21.1 µM | Potency [9] 11.9 µM | Potency [10] 26.6 µM
inactive: Potency [1] | Potency [4] | Potency [5] | Potency [19] | Potency [6] | Potency [7] | Potency [8] | Potency [14] | Potency [15] | activation [17] -0.0617% | Potency [18] | Potency (Aromatase (Homo sapiens))

CCN(CCC#N)c1ccc(N=Nc2c(Cl)cc([N+](=O)[O-])cc2Cl)cc1
inactive: Potency [1] | Potency [11] | Potency [14] | Potency [12] | Potency [15] | activation [17] -0.554% | Potency [18] | Potency (Aromatase (Homo sapiens))
active: Potency [13] 10.9 µM | Potency [3] 17.2 µM | Potency [9] 24.3 µM | Potency [10] 24.3 µM | Potency [16] 27.3 µM

Cc1cc(C2CCCCC2)n(O)c(=O)c1
inactive: Potency [1] | Potency [4] | Potency [7] | Potency [15] | Potency [16]
active: Potency [13] 1.14 µM | Potency [3] 2.54 µM | Potency [9] 2.54 µM | Potency [10] 2.27 µM | Potency [14] 2.88 µM [inhibitor] | Potency [18] 9.02 µM

CCOC(=O)/C=C(C)/C=C/C=C(C)/C=C/c1c(C)cc(OC)c(C)c1C
active: Potency [13] 2.37 µM | Potency [3] 6.68 µM | Potency [18] 4.22 µM
inactive: Potency [1] | Potency [4] | Potency [7] | Potency [15] | Potency [16] | Potency (Aromatase (Homo sapiens))

CCC1=C[C@@H]2CN(C1)Cc1c([nH]c3ccccc13)[C@@](C(=O)OC)(c1cc3c(cc1OC)N(C)[C@H]1[C@@](O)(C(=O)OC)[C@H](OC(C)=O)[C@]4(CC)C=CCN5CC[C@]31[C@@H]54)C2
active: Potency [13] 0.0841 µM | Potency [3] 0.119 µM | Potency [9] 4.73 µM | Potency [10] 1.88 µM
inactive: Potency [1] | Potency [4] | Potency [7] | Potency [12] | Potency [18] | Potency (Aromatase (Homo sapiens))

OCCCCCCCCCCCCBr
inactive: Potency [1] | Potency [7] | Potency [11] | Potency [12] | Potency [16] | Potency (Aromatase (Homo sapiens))
active: Potency [13] 3.92 µM | Potency [3] 5.53 µM

NC(=O)N1C(=O)C(C(=O)c2cc(Cl)cs2)c2cc(F)c(Cl)cc21 (stereo not given)
active: Potency [1] 38.9 µM | Potency [3] 61.1 µM | Potency [9] 61.1 µM | Potency [10] 61.1 µM | Potency [12] 49 µM | Potency [16] 8.63 µM
inactive: Potency [4] | Potency [6] | Potency [8] | Potency [15] | Potency [18]

Cc1nc(-c2ccc3c(c2)CCN(CCC2CCC(NC(=O)/C=C/c4ccc(F)cc4)CC2)CC3)no1 (stereo not given)
inactive: Potency [1] | Potency [6] | Potency [7] | Potency [8] | Potency [11] | Potency [12] | Potency [18] | Potency [16] | Potency (Aromatase (Homo sapiens))
active: Potency [13] 0.687 µM | Potency [3] 0.546 µM | Potency [9] 10.9 µM | Potency [15] 9.79 µM [inconclusive]

CC(NN)c1ccccc1 (stereo not given)
inactive: Potency [1] | Potency [13] | Potency [3] | Potency [4] | Potency [7] | Potency [12] | Potency [18] | Potency [16] | Potency (Aromatase (Homo sapiens))

Oc1ccc2c(c1)-c1ccccc1C2
active: Potency [13] 54.5 µM
inactive: Potency [1] | Potency [19] | Potency [6] | Potency [7] | Potency [8] | Potency [9] | Potency [11] | Potency [12] | Potency [16]
